For 27 compounds, growth results are on record in PubChem BioAssay (NCI).

Assay in all cases: NCI-60 one-dose screen, 48 h (100 = growth as untreated, 0 = no growth, -100 = all killed)
Common to all, as to conditions: 10 µM unless noted

Assay [1] concerns HCT-15 colon.
For assay [2], the system named is HT29 colon.
Assay [3] relates to SNB-75 CNS.
Assay [4] relates to SNB-19 CNS.
For assay [5], the system named is U251 CNS.
Assay [6] relates to PC-3 prostate.
The subject of assay [7] is SK-MEL-5 melanoma.
In assay [8] the test system is UACC-62 melanoma.
For assay [9], the system named is LOX IMVI melanoma.
For assay [10], the system named is SK-MEL-28 melanoma.

About 83,000 compounds went through this panel and 20% of them were active in at least one assay; those are over-represented in the sample as a whole.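 Cell lines were cultured in 96-well plates, exposed to a single compound concentration, and assessed for percent growth 48 hours later.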 Unmarked numbers belong to inactive results. Activity calls are given as the source filed them. The calls were made as follows: active = growth percent below 10; inactive = the rest.

Take `[2H]c1nc(Nc2ncc(F)c(-c3cc(F)c4nc(C)n(C(C)C)c4c3)n2)c([2H])c([2H])c1CN1CCN(CC)CC1`: the growth in assay [1] was 33.2%; in [2] it was 31.5%; in assay [3], 26.5%; in [4], 61.8%; in [5], 46.1%; in assay [6], 47.8%. The growth in [7] is 27.5%; in [8], 62.5%; in assay [9], 37%; in [10] it was 60.5%.

`COc1ccc(-c2nnc(SCC(=O)N3CCN(c4cc5c(cc4F)c(=O)c(C(=O)O)cn5C4CC4)CC3)o2)cc1OC`: the growth in assay [1] was 93.6%; in [2], 94.6%; in [3], 98.4%; in [4] it was 97.4%; in [5], 98.4%; in assay [6] it was 59.2%. The growth in [7] is 99.7%; in assay [8], 97.7%; in assay [9], 81.6%; in assay [10] it was 95.2%.

For the compound `O=S(=O)(CCN1CCOCC1)Nc1cc(-c2ccc3ncnc(Nc4ccc(F)c(Cl)c4)c3c2)cnc1Cl`, the growth in assay [1] is 16.2%; in assay [2], 14.6%; in assay [3], -20.7% (active); in assay [4], 5.93% (active); in assay [5], 13.5%; in [6], 13.4%. In addition, the growth in assay [7] was -5.68% (active); in assay [8], -16.4% (active); in [9], 4.23% (active); in assay [10], 2.15% (active).

For `NCC(=O)NS(=O)(=O)OC[C@H]1O[C@@H](n2cnc3c(N)ncnc32)[C@H](O)[C@@H]1O`, the growth was 11.4% in assay [1]; 6% (active) in assay [2]; -6.72% (active) in assay [3]; -6.06% (active) in [4]; -39.3% (active) in assay [5]; 9.66% (active) in assay [6]. Also, the growth in assay [7] was -0.341% (active); in assay [8] it was 30.7%; in assay [9], -45.6% (active); in [10], 8.36% (active).

`CC(=O)c1ccc2c(c1)C1C=CCC1[C@H](c1cc3c(cc1Br)OCO3)N2` (stereo not given in full): the growth in assay [1] is 18.4%; in [2] it was 4.15% (active); in assay [3], 30.6%; in assay [4] it was 44.6%; in [5], 14%; in [6], 20.9%. Further, the growth is 9.13% (active) in assay [7], 34.6% in [8], -35.6% (active) in [9] and 72.7% in assay [10].

Turning to `COc1ccc(/C(Cl)=N/N=C(\Cl)c2cc(OC)c(OC)c(OC)c2)cc1OC(C)=O`, the growth in assay [1] was 100%; in [2], 79.2%; in assay [3], 78.7%; in assay [4], 92.3%; in assay [5], 89.6%; in [6], 74.8%. Further, the growth in assay [7] is 94.8%; in assay [8], 93.9%; in assay [9] it was 96.7%; in [10], 110%.

Regarding `O=C1OC(=O)C2C3CC(c4ccccc43)C12` (stereo not given), the growth in [1] was 94.5%; in assay [2], 112%; in assay [3], 89.4%; in [4], 107%; in [5] it was 97.4%; in [6], 92.1%. Besides, the growth in [7] is 112%; in assay [8], 105%; in assay [9], 103%; in [10] it was 116%.

Turning to `Cc1cn(C2CC(N=[N+]=[N-])C(COP(=O)(O)OP(=O)(O)OP(=O)(O)O)O2)c(=O)[nH]c1=O` (stereo not given), the growth in assay [1] was 120%; in [2] it was 99.8%; in assay [3], 85.3%; in [4], 102%; in [5], 109%; in assay [6] it was 92.4%. Besides, the growth in assay [7] was 106%; in [8], 112%; in assay [9] it was 101%; in assay [10], 99.1%.

Take `Nc1c(C(=O)O)[nH]c(=O)[nH]c1=O`: the growth in [1] was 104%; in [2], 92.7%; in [3], 98%; in assay [4], 104%; in [5] it was 91.9%; in assay [6] it was 94.4%. Also, the growth in assay [7] was 103%; in [8], 89%; in assay [9], 97.6%; in [10], 109%.

As to `CS(=O)(=O)Nc1cccc(-c2ccc3ncnc(Nc4ccc(F)c(Cl)c4)c3c2)c1`, the growth in assay [1] is 1% (active); in assay [2], 1.71% (active); in [3] it was 32.8%; in assay [4], 47.4%; in assay [5], 18.2%; in assay [6], 12.3%. Besides, the growth was 21.4% in assay [7], 28.2% in assay [8], -35.4% (active) in [9] and 44.9% in [10].

Regarding `O=C(Cn1c2ccccc2c2ccncc21)N/N=C/c1c[nH]c2ccccc12`, the growth was 93.4% in assay [1]; 44.2% in [2]; 31% in [3]; 53.4% in [4]; 19.7% in assay [5]; 78.8% in assay [6]. Further, the growth was 4.85% (active) in assay [7], 21.2% in assay [8], 33.3% in assay [9] and 56.5% in assay [10].

Regarding `CN1CCN(Cn2nc(-c3cc(Cl)cc(Cl)c3Cl)n(/N=C/c3ccc(Cl)cc3)c2=S)CC1`, the growth in [1] was 93.5%; in [2] it was 117%; in assay [3], 107%; in assay [4], 96.6%; in assay [5], 93.1%; in [6], 82.4%. Moreover, the growth is 92.3% in [7], 90% in [8], 90.4% in assay [9] and 111% in assay [10].

With `CCN(CC)CCNCC(O)Cc1ccc(OC)cc1` (stereo not given), the growth in assay [1] was 112%; in assay [2] it was 77.4%; in assay [3], 110%; in assay [4] it was 98.9%; in assay [5], 94.5%; in [6], 76.2%. In addition, the growth in assay [7] was 99.9%; in [8], 93.9%; in assay [9], 103%; in [10], 116%.

For `O=C(O)c1cccc2oc(-c3ccccc3O)nc12`, the growth in assay [1] was 34.1%; in assay [2] it was 36.1%; in [3], 74.7%; in assay [4] it was 67.8%; in assay [5], 45.6%; in [6] it was 47.8%. For the same compound, the growth was 58.1% in [7], 65% in assay [8], 4.75% (active) in assay [9] and 77.9% in [10].

`O=C(Nc1ccc(F)cc1)Nc1ccc(Cl)c([N+](=O)[O-])c1`: the growth in [1] is 11.1%; in assay [2] it was 13.6%; in [3] it was 46.7%; in assay [4], 21.5%; in [5], 15.5%; in [6] it was 6.25% (active). Besides, the growth in assay [7] was 22%; in [8] it was 15.9%; in assay [9], 9.41% (active); in assay [10], 22.6%.

Regarding `CCc1cccc(C)c1NC(=O)c1sc2nc3c(cc2c1N)CCCCC3`, the growth in [1] was 27.5%; in assay [2], 8.55% (active); in assay [3], 6.57% (active); in [4], 26.8%; in [5], 24.1%; in assay [6], 35.5%. Also, the growth in assay [7] is 14.2%; in assay [8], 30.2%; in assay [9], 45.1%; in assay [10] it was 67.6%.

`COc1ccc(Cn2cc(COc3ccc4c5ccnc(C)c5n(CCCc5ccccc5)c4c3)nn2)cc1`: the growth in [1] is 68.4%; in [2], 43.5%; in assay [3], 51%; in [4] it was 84.4%; in assay [5], 64.9%; in [6], 74.8%. Besides, the growth in assay [7] was 79.1%; in assay [8], 34.8%; in [9], 70.3%; in [10], 76.2%.

`C=C1C(=O)O[C@H]2[C@H]1CC/C(COC(=O)c1ccccc1)=C\CC[C@@]1(C)O[C@@H]21`: the growth was -66.1% (active) in assay [1]; -62.7% (active) in assay [2]; 68.8% in [3]; 33.1% in assay [4]; 26.8% in assay [5]; 35% in assay [6]. Further, the growth in assay [7] is 12%; in [8], -66.9% (active); in assay [9], -88.6% (active); in assay [10], -33.9% (active).

Regarding `CC1CCC(C(C)C)C(NN)C1` (stereo not given), the growth in [1] was 104%; in assay [2], 77.1%; in assay [3], 103%; in assay [4] it was 106%; in [5], 96.3%; in [6] it was 93.9%. In addition, the growth in assay [7] is 102%; in assay [8], 96.7%; in assay [9], 103%; in assay [10] it was 111%.

`CC(=O)n1cc(/C=C2\N=C(c3ccc(Cl)cc3)N(c3ccc(S(=O)(=O)Nc4nccs4)cc3)C2=O)c2ccccc21`: the growth in assay [1] was 95%; in assay [2], 103%; in assay [3], 92.2%; in assay [4] it was 67.7%; in [5] it was 56.2%; in assay [6] it was 72.6%. Also, the growth is 80.1% in assay [7], 84.1% in assay [8], 93.2% in [9] and 82.2% in assay [10].

With `O=C(Nc1cccc(-n2ccc3c(NC(=O)c4ccccc4)nccc32)c1)Nc1cc(C(F)(F)F)cc(C(F)(F)F)c1`, the growth in [1] was 5.94% (active); in assay [2], -16.3% (active); in assay [3], 38.7%; in assay [4], 20.5%; in assay [5], 0.587% (active); in assay [6], 11.1%. Moreover, the growth in assay [7] is -82.1% (active); in [8], 11.6%; in assay [9], 22.5%; in [10] it was 35.4%.

Consider `Cl[C@@H]1CCO[C@H](c2cc3ccccc3c3ccccc23)C1`, for which the growth is 96.9% in [1]; 98.8% in assay [2]; 103% in assay [3]; 91.7% in assay [4]; 90.6% in assay [5]; 92.8% in assay [6]. Also, the growth in assay [7] was 93%; in [8], 85.2%; in [9] it was 97.6%; in assay [10], 104%.

With `CC1(C)N=C(N)N=C(N)N1c1ccc(OCC(=O)Nc2ccccc2)c(Cl)c1`, the growth is 96.7% in assay [1]; 17.6% in assay [2]; 82.3% in [3]; 49.4% in assay [4]; 41% in assay [5]; 14.8% in assay [6]. Further, the growth in assay [7] is 26.6%; in assay [8], 18.2%; in assay [9] it was 22.4%; in assay [10] it was 76.3%.

As to `Cc1cc(N2CCOCC2)nc(N(CCNc2ccnc3cc(Cl)ccc23)Cc2ccco2)n1`, the growth in assay [1] is 35.8%; in assay [2], 3.4% (active); in [3], 59.5%; in [4], 41.5%; in assay [5], 6.13% (active); in assay [6], 46.7%. For the same compound, the growth is 39.7% in [7], 26% in assay [8], 18.1% in [9] and 52.4% in assay [10].

Consider `O=C(Nc1ccc(-n2ccc3c(NC(=O)c4ccccc4)nccc32)cc1)Nc1cccc(C(F)(F)F)c1`, for which the growth in assay [1] was 19.7%; in assay [2], -0.934% (active); in assay [3] it was 74.3%; in assay [4], 65.8%; in assay [5], 32.3%; in [6], 13.6%. Further, the growth in assay [7] was 53.6%; in assay [8], 78.6%; in assay [9], 26.6%; in [10], 60.3%.

With `Clc1ccc(CN2COc3c(ccc4cccnc34)C2)cc1Cl`, the growth was 16.3% in assay [1]; 30.3% in assay [2]; 9.33% (active) in [3]; 18.5% in assay [4]; 9.29% (active) in [5]; 27.9% in [6]. Also, the growth is -1% (active) in assay [7], -38% (active) in [8], 2.29% (active) in [9] and 33.5% in [10].

Take `Nc1nccc(=S)[nH]1`: the growth in [1] was 98.7%; in assay [2], 75.3%; in assay [3], 94%; in assay [4], 104%; in assay [5] it was 102%; in assay [6] it was 102%. In addition, the growth is 111% in [7], 90% in [8], 100% in assay [9] and 106% in assay [10].
